Data taken from PubChem BioAssay (EPA / NIEHS).
The source made the active and inactive calls. Rule for the calls: active = hit-call score of the fitted dose curve at least 0.9, where 1 is the maximum; inactive = score below 0.9.

What was measured:
[1] = ATG_GRE_CIS: Attagene CIS-FACTORIAL HepG2 Assay for human Glucocorticoid Response Elements (GRE) (AID 2282947); conditions: HepG2 GRE cis-reporter, Attagene multiplex mRNA; actives raise or lower the signal
Outline: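 Read-out: fluorescent reporter-transcript fragments separated by capillary electrophoresis after RT-PCR. Transiently transfected HepG2 cells carrying cis-element-driven reporter units were dosed for 24 h; gain or loss of signal fitted against DMSO control.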

[2] = ATG_M_32_CIS: Attagene CIS-FACTORIAL HepG2 Assay for M32 Transcription Factor (Internal Marker) (AID 2282949); conditions: HepG2 Attagene cis-factorial M32 reporter, mRNA; actives raise or lower the signal;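 note: background control marker of the multiplexed CIS panel rather than a real target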
Outline: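 Transient MRTU transfection of HepG2; 24 h compound treatment; TriZol RNA, oligo(dT) RT, reporter PCR, 6-FAM primer extension, HpaI cut, CE. Gain/loss of signal vs DMSO.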

[3] = ATG_M_06_CIS: Attagene CIS-FACTORIAL HepG2 Assay for M06 Transcription Factor (Internal Marker) (AID 2282950); conditions: HepG2 Attagene CIS-FACTORIAL M06 internal marker reporter; actives raise or lower the signal
Outline: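 Measured 24 h post-dosing in transiently transfected HepG2 cells, this internal-marker endpoint reports reporter mRNA via RT-PCR with fluorescent primer extension and capillary electrophoresis. DMSO served as negative control and baseline for bidirectional fitting.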

[4] = molecular target: Hypoxia-inducible factor 1-alpha (Homo sapiens) (UniProt Q16665); assay: ATG_HIF1a_CIS: Attagene CIS-FACTORIAL HepG2 Assay for human Hypoxia Inducible Factor 1 (HIF1A) (AID 2282951); conditions: HepG2 Attagene cis-factorial HIF1a reporter transcription; actives raise or lower the signal
Sequence of Hypoxia-inducible factor 1-alpha (Homo sapiens) (Q16665 whole entry, looked up): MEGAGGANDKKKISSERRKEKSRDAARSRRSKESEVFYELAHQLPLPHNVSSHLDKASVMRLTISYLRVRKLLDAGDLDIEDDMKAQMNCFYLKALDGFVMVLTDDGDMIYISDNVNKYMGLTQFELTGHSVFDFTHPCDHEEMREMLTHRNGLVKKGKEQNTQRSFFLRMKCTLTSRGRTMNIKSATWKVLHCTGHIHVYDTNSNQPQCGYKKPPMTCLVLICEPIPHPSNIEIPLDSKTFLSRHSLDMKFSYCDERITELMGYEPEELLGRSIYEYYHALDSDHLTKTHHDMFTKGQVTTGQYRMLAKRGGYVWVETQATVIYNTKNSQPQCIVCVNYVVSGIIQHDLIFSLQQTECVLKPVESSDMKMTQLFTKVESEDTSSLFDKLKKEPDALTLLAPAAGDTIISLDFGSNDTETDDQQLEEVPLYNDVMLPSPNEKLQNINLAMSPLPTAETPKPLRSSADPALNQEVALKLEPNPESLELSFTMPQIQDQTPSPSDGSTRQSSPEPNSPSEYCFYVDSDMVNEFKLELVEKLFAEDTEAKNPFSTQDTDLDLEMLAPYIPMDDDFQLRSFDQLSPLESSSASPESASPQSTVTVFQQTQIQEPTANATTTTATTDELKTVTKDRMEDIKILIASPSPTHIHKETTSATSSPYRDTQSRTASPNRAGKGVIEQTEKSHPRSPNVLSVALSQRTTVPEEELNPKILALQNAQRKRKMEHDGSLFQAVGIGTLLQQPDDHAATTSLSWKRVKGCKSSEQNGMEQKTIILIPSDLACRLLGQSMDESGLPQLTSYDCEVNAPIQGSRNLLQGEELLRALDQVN
Outline: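 Activity is fitted in both directions relative to DMSO. Reporter transcripts are read by RT-PCR, fluorescent primer extension and capillary electrophoresis after 24 h chemical treatment. The cells are HepG2 carrying transiently transfected cis-element-driven reporter units responding to endogenous factors.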

[5] = molecular target: Hepatocyte nuclear factor 6 (Homo sapiens) (UniProt Q9UBC0); assay: ATG_HNF6_CIS: Attagene CIS-FACTORIAL HepG2 Assay for human Hepatocyte Nuclear Factor 6 (HNF6) (AID 2282952); conditions: HepG2 Attagene cis-factorial HNF6 reporter transcription; actives raise or lower the signal
Sequence of Hepatocyte nuclear factor 6 (Homo sapiens) (Q9UBC0 whole entry, looked up): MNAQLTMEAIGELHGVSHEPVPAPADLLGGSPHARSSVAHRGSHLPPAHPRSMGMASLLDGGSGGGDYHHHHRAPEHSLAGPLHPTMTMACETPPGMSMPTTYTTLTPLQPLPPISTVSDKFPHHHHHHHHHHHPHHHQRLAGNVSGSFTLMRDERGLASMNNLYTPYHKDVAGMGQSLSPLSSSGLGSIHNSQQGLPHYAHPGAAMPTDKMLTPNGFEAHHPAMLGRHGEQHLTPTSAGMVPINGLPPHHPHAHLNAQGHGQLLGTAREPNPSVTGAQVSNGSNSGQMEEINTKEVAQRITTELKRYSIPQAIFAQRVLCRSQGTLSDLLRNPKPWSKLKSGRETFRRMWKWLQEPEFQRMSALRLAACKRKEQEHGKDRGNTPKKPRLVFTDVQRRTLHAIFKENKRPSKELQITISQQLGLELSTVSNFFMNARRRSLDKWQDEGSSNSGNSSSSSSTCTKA
Outline: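 Endogenous factor activity read in transiently transfected HepG2 via promoter-regulated reporter transcripts. RNA harvested 24 h post-dosing, reverse-transcribed, PCR-amplified, FAM-labelled, HpaI-digested and resolved by capillary electrophoresis; fitted in both directions against DMSO.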

[6] = molecular target: Heat shock factor protein 1 (Homo sapiens) (UniProt Q00613); assay: ATG_HSE_CIS: Attagene CIS-FACTORIAL HepG2 Assay for human Heat Shock Transcription Factor 1 (HSE) (AID 2282953); conditions: HepG2 HSE cis-reporter, Attagene RNA transcription; actives raise or lower the signal
Sequence of Heat shock factor protein 1 (Homo sapiens) (Q00613 whole entry, looked up): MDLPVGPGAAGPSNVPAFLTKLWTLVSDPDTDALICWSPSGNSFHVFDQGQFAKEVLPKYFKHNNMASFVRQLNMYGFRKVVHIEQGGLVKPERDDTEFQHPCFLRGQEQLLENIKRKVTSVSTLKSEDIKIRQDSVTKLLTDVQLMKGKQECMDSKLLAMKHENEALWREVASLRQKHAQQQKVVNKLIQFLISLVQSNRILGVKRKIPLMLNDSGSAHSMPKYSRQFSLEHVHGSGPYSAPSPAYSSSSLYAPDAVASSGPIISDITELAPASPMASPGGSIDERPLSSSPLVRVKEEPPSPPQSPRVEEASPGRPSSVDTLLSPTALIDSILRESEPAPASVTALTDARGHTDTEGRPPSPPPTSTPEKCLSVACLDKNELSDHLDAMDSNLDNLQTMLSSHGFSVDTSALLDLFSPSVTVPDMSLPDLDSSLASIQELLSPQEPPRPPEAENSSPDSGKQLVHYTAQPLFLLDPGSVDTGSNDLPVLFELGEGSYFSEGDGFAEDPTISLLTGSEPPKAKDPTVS
Outline: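 Reporter mRNA induction in HepG2 is measured 24 h after dosing, using transiently transfected multiplexed cis-regulated reporter units. Signal comes from capillary electrophoresis of labelled RT-PCR products, with DMSO as negative control.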

[7] = ATG_MRE_CIS: Attagene CIS-FACTORIAL HepG2 Assay for human Metal Responsive Element (MRE) (AID 2282954); conditions: HepG2 MRE cis-reporter transcription, Attagene multiplex; actives raise or lower the signal
Outline: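 RT-PCR/capillary electrophoresis readout of reporter mRNA, 24 h post-dosing, in HepG2 cells transfected with multiplexed cis-regulated reporter constructs. Gain or loss of signal fitted bidirectionally against DMSO baseline.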

[8] = molecular target: Paired box protein Pax-6 (Homo sapiens) (UniProt P26367); assay: ATG_Pax6_CIS: Attagene CIS-FACTORIAL HepG2 Assay for human Paired Box 6 (PAX6) (AID 2282956); conditions: HepG2 CIS-FACTORIAL PAX6 reporter transcription, RNA readout; actives raise or lower the signal
Sequence of Paired box protein Pax-6 (Homo sapiens) (P26367 whole entry, looked up): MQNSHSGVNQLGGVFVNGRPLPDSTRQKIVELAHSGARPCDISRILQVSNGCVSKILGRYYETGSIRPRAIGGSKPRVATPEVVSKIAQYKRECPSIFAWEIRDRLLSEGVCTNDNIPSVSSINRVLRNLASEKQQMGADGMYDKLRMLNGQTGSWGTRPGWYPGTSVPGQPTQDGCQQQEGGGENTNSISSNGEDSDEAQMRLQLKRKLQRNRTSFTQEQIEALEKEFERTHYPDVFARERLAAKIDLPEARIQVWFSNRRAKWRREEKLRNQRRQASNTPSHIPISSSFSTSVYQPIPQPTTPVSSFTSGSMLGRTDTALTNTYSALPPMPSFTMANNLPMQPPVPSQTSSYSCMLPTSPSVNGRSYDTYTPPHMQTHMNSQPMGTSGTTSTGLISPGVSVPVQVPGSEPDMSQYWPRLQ
Outline: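 Readout: reporter transcript fluorescence after RT-PCR and capillary electrophoresis. Cells: HepG2, transiently transfected with cis-regulated MRTUs. Exposure 24 h. Gain or loss of signal fitted bidirectionally relative to DMSO.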

[9] = ATG_PXRE_CIS: Attagene CIS-FACTORIAL HepG2 Assay for human Pregnane X Receptor Element (PXRE) (AID 2282957); conditions: HepG2 Attagene CIS-FACTORIAL PXRE reporter, mRNA; actives raise or lower the signal
Outline: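 Reporter transcripts under endogenous PXR-responsive cis-regulation quantified from total RNA of transfected HepG2 cells 24 h post-dosing, via RT-PCR with fluorescent primer extension and capillary electrophoresis. Gain or loss of signal fitted against DMSO baseline.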

[10] = ATG_PPRE_CIS: Attagene CIS-FACTORIAL HepG2 Assay for human Peroxisome Proliferator-activated Response Element (PPRE) (AID 2282958); conditions: HepG2 PPRE cis-element reporter, Attagene transcription factor profiling; actives raise or lower the signal
Outline: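 Endogenous PPRE-driven transcription is measured in HepG2 cells carrying transfected multi-reporter constructs. Reporter transcripts are quantified by RT-PCR, HpaI digestion and capillary electrophoresis 24 h after dosing. DMSO baseline, bidirectional fit.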

[11] = ATG_Sox_CIS: Attagene CIS-FACTORIAL HepG2 Assay for human SRY-box transcription factor (SOX) (AID 2282960); conditions: HepG2 Attagene cis-factorial SOX reporter, mRNA; actives raise or lower the signal
Outline: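 Reporter transcripts, measured by RT-PCR and capillary electrophoresis of labelled fragments, report endogenous SOX transcription factor activity. Transiently transfected human HepG2 cells receive chemical for 24 h; changes in either direction are fitted relative to DMSO.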

[12] = molecular target: Transcription factor Sp1 (Homo sapiens) (UniProt P08047); assay: ATG_Sp1_CIS: Attagene CIS-FACTORIAL HepG2 Assay for human Specificity Protein 1 (Sp1) (AID 2282961); conditions: HepG2 Sp1 cis-reporter transcription, actives raise or lower the signal
Sequence of Transcription factor Sp1 (Homo sapiens) (P08047 whole entry, looked up): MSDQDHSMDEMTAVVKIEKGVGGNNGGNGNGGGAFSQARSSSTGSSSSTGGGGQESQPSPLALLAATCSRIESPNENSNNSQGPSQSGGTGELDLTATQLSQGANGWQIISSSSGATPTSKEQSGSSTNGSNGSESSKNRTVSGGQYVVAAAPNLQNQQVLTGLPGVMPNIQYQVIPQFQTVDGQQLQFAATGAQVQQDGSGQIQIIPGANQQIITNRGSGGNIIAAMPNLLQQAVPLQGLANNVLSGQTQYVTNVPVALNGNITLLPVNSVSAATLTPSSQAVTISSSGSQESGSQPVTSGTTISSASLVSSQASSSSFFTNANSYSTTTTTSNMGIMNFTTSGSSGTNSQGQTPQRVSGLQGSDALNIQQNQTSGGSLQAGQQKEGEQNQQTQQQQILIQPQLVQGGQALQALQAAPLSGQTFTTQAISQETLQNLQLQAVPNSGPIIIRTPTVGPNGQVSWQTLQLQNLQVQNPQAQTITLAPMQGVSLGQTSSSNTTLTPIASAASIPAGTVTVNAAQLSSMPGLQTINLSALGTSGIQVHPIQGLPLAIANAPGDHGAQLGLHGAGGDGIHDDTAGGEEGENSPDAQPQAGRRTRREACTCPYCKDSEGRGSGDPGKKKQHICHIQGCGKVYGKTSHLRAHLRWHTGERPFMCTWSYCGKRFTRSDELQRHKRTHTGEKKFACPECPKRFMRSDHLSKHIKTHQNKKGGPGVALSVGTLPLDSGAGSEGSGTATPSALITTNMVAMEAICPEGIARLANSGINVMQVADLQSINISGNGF
Outline: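 Read-out is reporter transcript level, measured by RT-PCR and fluorescent capillary electrophoresis after 24 h chemical treatment. System: transiently transfected HepG2 cells reporting endogenous transcription factor activity; gain or loss fitted against DMSO baseline.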

[13] = ATG_SREBP_CIS: Attagene CIS-FACTORIAL HepG2 Assay for human Sterol Regulatory Element Binding (SREBP) (AID 2282962); conditions: HepG2 Attagene cis-factorial SREBP reporter, mRNA; actives raise or lower the signal
Outline: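 Readout: fluorescent reporter-transcript peaks resolved by capillary electrophoresis after RT-PCR. Cells were human HepG2 carrying transfected cis-promoter reporter constructs, dosed for 24 h. Gain or loss of signal was fitted against DMSO controls.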

[14] = molecular target: Signal transducer and activator of transcription 3 (Homo sapiens) (UniProt P40763); assay: ATG_STAT3_CIS: Attagene CIS-FACTORIAL HepG2 Assay for human Signal Transducer and Activator of Transcription 3 (STAT3) (AID 2282963); conditions: HepG2, Attagene cis-factorial STAT3 reporter transcription; actives raise or lower the signal
Sequence of Signal transducer and activator of transcription 3 (Homo sapiens) (P40763 whole entry, looked up, the tested form may be a part): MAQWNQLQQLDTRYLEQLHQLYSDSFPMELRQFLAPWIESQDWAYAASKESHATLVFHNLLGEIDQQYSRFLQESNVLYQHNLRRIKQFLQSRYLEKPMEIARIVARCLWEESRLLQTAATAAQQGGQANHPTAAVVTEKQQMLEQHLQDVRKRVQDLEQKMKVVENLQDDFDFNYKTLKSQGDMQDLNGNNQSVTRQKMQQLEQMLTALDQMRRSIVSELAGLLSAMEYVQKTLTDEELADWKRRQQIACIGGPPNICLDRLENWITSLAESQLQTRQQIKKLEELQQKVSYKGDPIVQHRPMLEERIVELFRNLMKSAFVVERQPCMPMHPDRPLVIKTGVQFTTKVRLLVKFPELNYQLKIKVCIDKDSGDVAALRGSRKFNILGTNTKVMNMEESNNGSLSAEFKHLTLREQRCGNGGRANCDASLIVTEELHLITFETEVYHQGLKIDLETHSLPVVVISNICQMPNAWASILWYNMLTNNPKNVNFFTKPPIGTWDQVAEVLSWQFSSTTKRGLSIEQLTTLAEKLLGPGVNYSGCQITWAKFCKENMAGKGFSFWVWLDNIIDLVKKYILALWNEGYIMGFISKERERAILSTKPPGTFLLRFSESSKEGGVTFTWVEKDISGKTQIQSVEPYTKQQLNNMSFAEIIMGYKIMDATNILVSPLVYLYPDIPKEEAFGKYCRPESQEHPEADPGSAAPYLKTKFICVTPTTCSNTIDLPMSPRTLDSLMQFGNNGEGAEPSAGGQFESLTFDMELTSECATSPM
Outline: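 Readout: fluorescent reporter mRNA fragments resolved by capillary electrophoresis. Setup: HepG2 transfected with MRTUs reporting endogenous transcription-factor activity, dosed 24 h. Gain or loss of signal fitted bidirectionally against DMSO control.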

[15] = ATG_TA_CIS: Attagene CIS-FACTORIAL HepG2 Assay for human TA Basal Promoter (AID 2282964); conditions: HepG2 Attagene CIS-factorial TA basal promoter reporter; actives raise or lower the signal
Outline: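 Cis-factorial format in HepG2: reporters report endogenous factors, not chimeric Gal4 fusions. After 24 h treatment, reporter transcripts were measured by RT-PCR-capillary electrophoresis fluorescence, analysed bidirectionally versus DMSO.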

[16] = ATG_TCF_b_cat_CIS: Attagene CIS-FACTORIAL HepG2 Assay for human T-Cell-Factor with beta-catenin (TCF/b-cat) (AID 2282965); conditions: HepG2 TCF/beta-catenin cis-reporter transcription, actives raise or lower the signal
Outline: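 HepG2, transient MRTU transfection, cis-element-driven reporters (endogenous TFs). 24 h compound exposure. Readout: reporter mRNA by RT-PCR + 6-FAM primer extension, HpaI digest, capillary electrophoresis. Gain/loss fit vs DMSO baseline.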

[17] = ATG_ISRE_CIS: Attagene CIS-FACTORIAL HepG2 Assay for human Interferon Regulatory Factor 1 (IRF1) binding to an Interferon-Stimulated Response Element (ISRE) (AID 2282948); conditions: HepG2 ISRE cis-reporter (Attagene), mRNA transcription readout; actives raise or lower the signal
Outline: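 Read-out: fluorescent RT-PCR products resolved by capillary electrophoresis, reporting endogenous transcription factor activity via ISRE-driven reporter mRNA in transfected HepG2 cells dosed for 24 h; gain or loss fitted relative to DMSO.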

[18] = ATG_PBREM_CIS: Attagene CIS-FACTORIAL HepG2 Assay for human Phenobarbital-responsive Enhancer Module (PBREM) (AID 2282955); conditions: HepG2 PBREM cis-reporter, Attagene multiplexed transcription; actives raise or lower the signal
Outline: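 Endogenous transcription factor activity was read from reporter transcripts in transiently transfected human HepG2 liver cells after 24 h dosing. RT-PCR products were fluorescently labelled, HpaI-cut and sized by capillary electrophoresis; activity fitted bidirectionally against DMSO baseline.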

[19] = ATG_RORE_CIS: Attagene CIS-FACTORIAL HepG2 Assay for human RAR-related Orphan Receptor Element (RORE) (AID 2282959); conditions: HepG2 Attagene cis-factorial RORE reporter, mRNA; actives raise or lower the signal
Outline: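 RORE reporter transcripts reflecting endogenous factor activity were read after 24 h compound exposure of transfected HepG2 cells, using reverse transcription, PCR, fluorescent labelling and capillary electrophoresis sizing. Gain or loss fitted against DMSO.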

Measured: AC50

CC(=O)Nc1ccc(C(=O)CCl)cc1
active: [7] 16.1 µM | [8] 9 µM | [11] 8.57 µM | [12] 8.32 µM | [13] 8.67 µM
inactive: [1] | [2] | [3] | [4] | [5] | [6] | [9] | [10] | [14] | [15] | [16]

CCCCC(CC)COC(C)=O (stereo not given)
inactive: [1] | [17] | [2] | [3] | [5] | [6] | [18] | [8] | [9] | [19] | [11] | [12] | [13] | [14] | [15] | [16]

O=c1[nH]c(=O)c2cn[nH]c2[nH]1
inactive: [1] | [17] | [2] | [3] | [5] | [7] | [18] | [8] | [9] | [10] | [19] | [11] | [12] | [13] | [14] | [15] | [16]

BrCc1cccc(Oc2ccccc2)c1
active: [9] 26.3 µM | [16] 100 µM
inactive: [1] | [2] | [3] | [4] | [5] | [6] | [7] | [18] | [8] | [10] | [11] | [12] | [13] | [14] | [15]

Nc1ccc(N)c2c1C(=O)c1ccccc1C2=O
inactive: [1] | [17] | [2] | [3] | [5] | [6] | [7] | [18] | [8] | [9] | [11] | [12] | [13] | [14] | [15]
active: [10] 4.05 µM

COC(=O)c1ccc(C)cc1C1=NC(C)(C(C)C)C(=O)N1 (stereo not given) (tested in a mixture with another compound)
inactive: [1] | [17] | [2] | [3] | [4] | [6] | [7] | [18] | [8] | [19] | [11] | [12] | [13] | [14] | [15] | [16]
active: [9] 15.2 µM

CC1C2CC(CC2C2CCCC(O)C2)C1(C)C (stereo not given)
active: [9] 3.04 µM
inactive: [1] | [17] | [2] | [3] | [5] | [6] | [7] | [8] | [19] | [11] | [12] | [13] | [15]

C=C(C)CNCC
inactive: [1] | [2] | [3] | [4] | [5] | [6] | [7] | [18] | [8] | [10] | [19] | [11] | [12] | [14] | [15] | [16]
active: [9] 52.9 µM
